Bioassay records (PubChem)
SENP6 inh – SENP6 protease inhibition | Recombinant SENP6 catalytic domain, aminoluciferin luminescence | inhibition, % at 10 µM | 330,000 tested, 1.8% active | AID 2599;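 active means inhibition above about 50% at the single tested dose, limit read from the data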;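 further: plate controls were DMSO wells with enzyme for no effect and DMSO wells lacking enzyme for full effect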
SENP8 block-1 – inhibitors of human SENP8 protease; Q96LD8; recombinant SENP8, Nedd8 substrate fluorescence; inhibition, % at 20 µM; 360,000 tested, 0.64% active; AID 602440; in the data active means inhibition mostly above about 40%, no sharp cut-off; inactive means mostly below about 27%
Target sequence (Q96LD8 whole entry, looked up): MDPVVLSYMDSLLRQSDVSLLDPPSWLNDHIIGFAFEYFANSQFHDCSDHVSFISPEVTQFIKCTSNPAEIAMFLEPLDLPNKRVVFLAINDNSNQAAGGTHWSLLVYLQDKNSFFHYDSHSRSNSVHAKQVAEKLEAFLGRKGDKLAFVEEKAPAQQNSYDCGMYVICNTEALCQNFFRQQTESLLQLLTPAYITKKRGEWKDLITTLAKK
PPC-1+TRAIL kill – PPC-1 cancer cell killing with TRAIL present | PPC-1 cells + TRAIL, ATPLite viability luminescence | cell killing (% activity), % at 4 µM or 5 µM | 220,000 tested, 0.41% active;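 active means cell killing above 50% in the first pass at 4 µM, then a duplicate retest at 5 µM averaging 50% or more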;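 further: plate controls were cells with TRAIL plus DMSO for no effect and medium-only wells lacking cells for full effect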
C8 TRAIL sens – sensitizes caspase-8 expressing cells to TRAIL | NB7+C8 cells + TRAIL, ATPlite viability luminescence | inhibition (viability loss, TRAIL sensitization), % at 10 µM | 360,000 tested, 1% active | AID 624354;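 active means compounds causing at least 50% loss of cell viability in the single-dose screen, relative to plate controls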
SENP8 block-2 – blocks the human protease SENP8; Q96LD8; purified SENP8, Z-RLRGG-aminoluciferin cleavage, luminescence; inhibition, % at 10 µM; 330,000 tested, 1.2% active; in the data active means inhibition above about 50%
SENP7 block – inhibitors of human SENP7 protease; Q9BQF6; recombinant SENP7, Z-RLRGG-aminoluciferin luminescence, 40 min; inhibition, % at 5 µM; 330,000 tested, 1.5% active;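 active means inhibition above about 50% at the single test dose, limit read from the data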;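 further: plate controls were DMSO with enzyme for no effect and no enzyme buffer wells for full effect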
SENP8 conf – confirmation of human SENP8 protease inhibitors | shares compounds with SENP7 block | Recombinant SENP8, Z-RLRGG-aminoluciferin luminescence, 60 min | inhibition, % at 12.5 µM | 6,200 tested, 40% active;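 active means mean inhibition across replicates above about 50%, limit read from the data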
SENP6 conf – human SENP6 inhibition, confirmed; recombinant SENP6, Z-RLRGG-aminoluciferin luminescence; 6,200 tested, 58% active; shares compounds with SENP7 block; inhibition, % at 12.5 µM
SENP7 conf – human SENP7 inhibition, confirmed | recombinant SENP7, Z-RLRGG-aminoluciferin luminescence, 40 min | AID 488917 | shares compounds with SENP7 block | 6,200 tested, 69% active | inhibition, % at 12.5 µM
Casp3 SENP sel – selectivity test for SENP inhibitors: human caspase-3 inhibition; shares compounds with SENP7 block; purified caspase-3, Z-DEVD-aminoluciferin luminescence, 60 min; inhibition, % at 12.5 µM; 6,200 tested, 60% active; AID 488918;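 active means mean inhibition above about 50%, limit read from the data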;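 further: plate controls were enzyme with DMSO for no effect and wells without caspase-3 for full effect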
Target sequence (P42574 28-227 limits assumed): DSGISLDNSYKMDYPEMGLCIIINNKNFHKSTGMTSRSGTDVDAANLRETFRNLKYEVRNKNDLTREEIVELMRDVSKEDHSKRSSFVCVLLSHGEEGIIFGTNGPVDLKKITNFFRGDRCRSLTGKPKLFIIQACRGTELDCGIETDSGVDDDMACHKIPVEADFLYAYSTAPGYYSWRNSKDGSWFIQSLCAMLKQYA
Luc interf – counter-screen for SENP inhibitors: luminescence interference. shares compounds with SENP7 block. Pre-incubated SENP8/Z-RLRGG-aminoluciferin, luciferase luminescence interference. inhibition, % at 12.5 µM. 6,200 tested, 39% active;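 active means mean inhibition above about 50% when retested at one dose, limit read from the data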;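 further: plate controls were DMSO wells with completed reaction for no effect and substrate without enzyme for full effect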
* hit, by the source's call; · = not tested or not shown. Most compounds without a hit are left out; they make up all but 3% or so of the library.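 How the source made its calls, unless noted: active means mean inhibition above about 50% in the one-dose retest (limit read from the data); inactive means the rest.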

SMILES	SENP6 inh	SENP8 block-1	PPC-1+TRAIL kill	C8 TRAIL sens	SENP8 block-2	SENP7 block	SENP8 conf	SENP6 conf	SENP7 conf	Casp3 SENP sel	Luc interf
COc1ccc(NC(=O)CN(c2ccc(OC)cc2)S(=O)(=O)c2ccc(OC)c(OC)c2)cc1	10.3	20.4	·	5.6	9.7	-2.2	·	·	·	·	·
N#Cc1c(NC(=O)CSc2ncn[nH]2)sc2c1CCCCC2	76.4*	15.6	-0.3	10.5	67.9*	33.1	26.7	83.2*	88.8*	23.3	48.3
COc1ccc(/C=N/Nc2nc3ccccc3[nH]2)cc1OC	0.8	-254.4	-16.3	6.5	-5.7	3.4	·	·	·	·	·
O=C(CS(=O)(=O)c1ccccc1Cl)N1CCOCC1	7.7	-2.9	·	4.3	-2.9	0.8	·	·	·	·	·
CCCCc1c(O)nc(SCC(=O)Nc2ccc(OC)cc2)n(-c2ccc(C)c(C)c2)c1=O	·	9.2	·	-2.9	·	·	·	·	·	·	·
COc1ccccc1C(=O)Nc1ccc2c(c1)OCCO2	53.1*	13.1	36.8	33.7	16.0	43.0	31.5	30.2	70.6*	69.2*	52.2*
Cc1cc(C(=O)Nc2ccccc2C(=O)O)oc1C	63.7*	1.9	·	5.9	47.3	13.0	67.5*	64.0*	89.5*	87.8*	72.7*
CC(=O)Oc1ccc2c(=O)c(-c3nc4ccccc4s3)coc2c1	97.8*	-112.0	36.6	68.7*	94.3*	99.1*	44.9	38.8	29.9	71.9*	51.3*
Cc1ccc(S(=O)(=O)Nc2cccc3ncccc23)cc1	14.9	-2.2	11.5	-9.8	-0.9	-6.8	·	·	·	·	·
Cc1[nH]n(-c2ccccc2)c(=O)c1N=Nc1ccccc1C(=O)O	2.4	27.1	·	3.8	1.2	2.8	·	·	·	·	·
CCc1nc2ccc(C(=O)NCCCN3CCCC3=O)cn2c1N(C=O)CC	·	-38.0	·	6.5	·	·	·	·	·	·	·
O=[N+]([O-])c1ccc(O)c(C2=NNC(c3ccccc3F)C2)c1 (stereo unspecified)	-15.8	22.1	0.5	21.2	85.0*	39.0	-3.9	85.8*	96.8*	37.7	50.0*
Cc1cccc(NCc2nc3ccccc3n2C)c1	50.3*	15.3	21.7	-8.8	28.5	55.8*	41.6	42.2	79.2*	70.6*	56.0*
Cc1cc(C(=O)Nc2sc3c(c2C#N)CCCCC3)cs1	57.2*	-19.9	16.2	28.2	30.7	76.7*	15.7	38.2	40.3	23.1	16.0
O=[N+]([O-])c1ccc(N=NNc2ccccc2)cc1	59.3*	-7.4	-18.4	2.8	29.4	39.8	47.5	48.6	75.4*	16.8	25.2
Cn1c(Nc2ccccc2)nc2ccccc21	-14.6	21.3	·	13.7	-8.1	0.9	·	·	·	·	·
Cc1ccc(-n2cc(C(=O)c3ccccc3O)cn2)cc1	91.4*	-12.1	31.3	60.0*	91.6*	97.0*	37.0	96.7*	100.9*	92.2*	48.7
O=C(Oc1ccc(-c2cnc3ccccc3n2)cc1)c1cc([N+](=O)[O-])ccc1Cl	43.9	-49.0	20.1	6.6	39.8	77.7*	0.6	1.4	-2.3	42.2	1.3
Cc1ccc(S(=O)(=O)N(C)C)cc1NC(=O)c1ccc2ccccc2n1	-22.7	-0.4	-3.6	11.6	-1.4	4.5	·	·	·	·	·
COc1ccc(N2CCN(C(=O)CN3c4cccc5cccc(c45)S3(=O)=O)CC2)cc1	6.3	-286.1	·	-8.4	6.5	4.9	·	·	·	·	·
CCOC(=O)c1oc2cccc(O)c2c1C	-13.1	-47.5	21.9	-1.0	50.4*	63.0*	2.0	59.3*	82.5*	59.2*	64.9*
COc1ccccc1Nc1cc2cc(Br)ccc2c(=O)[nH]1	98.2*	-178.6	·	13.7	97.4*	95.7*	86.2*	97.0*	93.6*	86.0*	14.1
COc1ccc(/C(N)=N/OC(=O)c2cccs2)cc1	77.1*	10.8	13.5	17.2	57.7*	15.4	64.0*	73.9*	95.4*	74.6*	82.2*
COc1ccc(/C=C/c2noc(-c3ccccc3O)n2)cc1	89.2*	-8.5	16.8	20.9	88.1*	88.5*	56.8*	49.2	61.8*	52.8*	4.4
COc1ccc(/C=N/NC(=O)c2ccncc2)cc1[N+](=O)[O-]	2.6	9.9	7.4	-6.6	-5.4	-1.6	·	·	·	·	·
SMILES	SENP6 inh	SENP8 block-1	PPC-1+TRAIL kill	C8 TRAIL sens	SENP8 block-2	SENP7 block	SENP8 conf	SENP6 conf	SENP7 conf	Casp3 SENP sel	Luc interf
Nc1c(C(=O)Nc2ccc3c(c2)OCCO3)nnn1Cc1cccc(Br)c1	67.7*	4.7	·	26.6	45.5	58.2*	34.0	15.6	84.8*	30.6	66.4*
O=C(Nc1ccc2c(c1)OCO2)c1noc2c1CCCCC2	73.9*	13.9	33.5	46.7	42.7	59.6*	62.8*	63.4*	87.4*	66.7*	69.0*
COc1ccc(Cl)cc1C(=O)n1cnc2ccccc21	26.1	17.3	·	-1.5	4.1	7.0	·	·	·	·	·
CCc1ccc(NC(=O)c2cnn(-c3ccccc3)c2C)cc1	59.3*	22.0	15.0	17.3	40.7	75.7*	2.3	45.3	50.3*	69.1*	7.6
CN(CC(=O)Nc1ccc(Cl)c(C(F)(F)F)c1)C(=O)c1ccc2c(c1)NC(=O)CS2	-2.1	1.8	·	4.0	3.6	9.5	·	·	·	·	·
CC(=O)Nc1ccc(S(=O)(=O)N(C)CC(=O)NNc2c(F)c(F)cc(F)c2F)cc1	12.8	14.7	·	-12.2	7.0	15.0	·	·	·	·	·
COc1ccc(/C=C/C(=O)Nc2ccc(N3CCOCC3)cc2)cc1	·	25.9	6.4	-7.2	·	·	·	·	·	·	·
Cc1cc(C(=O)Nc2ccc3c(c2)OCCO3)ccc1[N+](=O)[O-]	84.3*	20.2	·	23.6	77.0*	91.8*	10.0	56.7*	94.4*	81.4*	11.8
COc1ccc(S(=O)(=O)N(C)[C@H]2C[C@H]3c4cc(N5CCN(C)CC5)ccc4CCN3C(=O)[C@H]2[C@H](C)O)cc1	·	2.1	·	4.1	·	·	·	·	·	·	·
O=c1c2c(nc3cc(-c4ccccc4)[nH]n13)CCS2	78.1*	14.3	14.5	8.7	68.9*	11.5	-23.2	-11.5	6.4	11.7	-2.9
COc1ccc(-c2cc(=O)c3ccccc3s2)cc1	92.8*	-8.5	40.8	53.7*	84.3*	-8.8	59.8*	90.6*	99.1*	82.2*	59.0*
Cc1csc(N/N=C/c2ccc(O)c([N+](=O)[O-])c2)n1	68.7*	12.1	4.0	-2.2	55.4*	25.4	11.6	88.6*	49.7	3.2	2.0
